Source: PubChem
Hits are enriched below; roughly 5.8% of the tested compounds scored in any of these assays.
MCF10A rerep: induces DNA re-replication in MCF 10a normal breast cells. MCF 10A DNA re-replication, Hoechst nuclear intensity, 48 h. Potency, µM (top dose mostly 46.1 µM), without a hit: top-dose activity, positive = re-replication, actives largely listed as activators. 350,000 compounds, 2.9% hits. AID 624296; note: % of control where 0% means no effect; nearly all actives have a fitted effect of over 50% in size
PINK1 modulator: changes PINK1 expression; PINK1 immunofluorescence, high-content cytometry, 24 h; Potency, µM (series often up to 76.6 µM), for the others: top-dose activation (PINK1 increase), hits mostly activators; 410,000 compounds, 0.2% hits; AID 624263; active = well fitted activation curve with a large enough effect; inconclusive = small, poorly fitted or top-dose-only effect; cell line not stated here; note: % of control where 0% means no effect; nearly all actives have a fitted effect of over 65% in size
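PINK1 protein, normally rapidly degraded, was detected by immunofluorescence after 24 hour compound treatment of a stable cell line. Titration data (5 concentrations) came from laser-scanning cytometry, with CCCP-treated wells as controls.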
KB-V1 MDR tox: KB-V1 MDR subline cytotoxicity; Potency, µM (titrated, usually from 46.1 µM), actives largely listed as cytotoxic; 400,000 compounds, 3.4% hits; AID 1347076; KB-V1 MDR cells viability, CellTiter-Glo, 72 h; note: % is set by controls: 0 for no effect and ±100 for the full control effect; nearly all actives have a fitted effect of over 60% in size
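Cytotoxicity toward P-gp-expressing KB-V1 cells was determined as loss of CellTiter-Glo luminescence after 72 h at 37 degrees C. Compounds were tested in quantitative HTS format across a concentration range, with curves fitted to normalized data.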
KB-3-1 cytotox: kills parental KB-3-1 adenocarcinoma cells; Potency, µM (titrated, usually from 46.1 µM), most hits filed as cytotoxic; 400,000 compounds, 1.4% hits; KB-3-1 viability, CellTiter-Glo ATP luminescence, 72 h; note: % is set by controls: 0 for no effect and ±100 for the full control effect; nearly all actives have a fitted effect of over 60% in size
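72 h, 37 °C compound treatment of KB-3-1 parental cells; CellTiter-Glo added, 10 min, luminescence read. Data corrected against DMSO-only plates and normalized before curve fitting.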
SW480 rerep: inducers of DNA re-replication in SW480 colon cancer cells; 340,000 compounds, 1.8% hits; AID 624297; SW480 DNA re-replication, Hoechst DNA content imaging, 48 h; Potency, µM (series often up to 46.1 µM), inactives show top-dose re-replication activation, hits mostly activators; note: % of control where 0% means no effect; nearly all actives have a fitted effect of over 55% in size
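Compounds, transferred as 23 nL by pin tool, were incubated with cells for 48 hr; DNA content per nucleus was then quantified by Hoechst staining and fluorescence plate imaging.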
12-LOX inh: ALOX12 (human) lipoxygenase inhibition; 580,000 compounds, 1.1% hits; purified 12hLO, xylenol orange hydroperoxide absorbance; P18054; Potency, µM (top dose mostly 108 µM), inactives show at the highest dose activity change, negative = inhibition, usual class: inhibitors; AID 1671190; note: % is set by controls: 0 for no effect and ±100 for the full control effect
Target sequence (P18054 whole entry, looked up): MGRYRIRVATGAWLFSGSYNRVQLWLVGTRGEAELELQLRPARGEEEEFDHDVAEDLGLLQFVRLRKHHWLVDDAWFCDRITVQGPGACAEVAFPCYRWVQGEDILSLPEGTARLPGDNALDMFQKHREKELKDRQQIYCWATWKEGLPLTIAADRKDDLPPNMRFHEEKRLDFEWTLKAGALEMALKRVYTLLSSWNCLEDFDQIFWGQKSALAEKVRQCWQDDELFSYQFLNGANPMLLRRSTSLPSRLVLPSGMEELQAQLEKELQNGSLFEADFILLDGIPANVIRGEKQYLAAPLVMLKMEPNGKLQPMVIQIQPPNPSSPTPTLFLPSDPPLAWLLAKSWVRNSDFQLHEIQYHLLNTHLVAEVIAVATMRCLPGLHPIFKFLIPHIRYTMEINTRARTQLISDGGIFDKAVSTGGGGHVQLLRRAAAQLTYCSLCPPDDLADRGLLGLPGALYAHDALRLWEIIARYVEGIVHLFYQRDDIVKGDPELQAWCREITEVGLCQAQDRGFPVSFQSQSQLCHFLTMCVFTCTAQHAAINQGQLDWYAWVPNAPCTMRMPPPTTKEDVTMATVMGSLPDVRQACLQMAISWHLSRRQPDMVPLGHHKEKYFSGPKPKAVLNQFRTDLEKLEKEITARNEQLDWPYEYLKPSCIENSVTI
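Purified human 12hLO at 150 nM in 25 mM Hepes, 0.01% Triton X-100, pH 7.0, preincubated 15 min at room temperature with compound. Reaction started with 40 uM arachidonic acid, 30 min at room temperature. Hydroperoxide measured by Fe-xylenol orange, 573/405 nm absorbance ratio.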
An asterisk follows results filed as active; [ ] = dose if it differs, or a comment. Unless noted, calls come from the whole dose curve; as a rule, active = well fitted curve in the direction sought with a large enough effect; inconclusive = small, poorly fitted or top-dose-only effect, or another doubt; inactive = no such curve, though single readings can be large; an effect the other way counts as inactive or inconclusive. Potency is the fitted concentration of half-maximal effect.

CCC(=O)NC(c1ccc(OC)cc1)c1cc(Cl)c2cccnc2c1O (stereo unspecified) was read as MCF10A rerep 11%, PINK1 modulator -1%, KB-V1 MDR tox inactive, KB-3-1 cytotox inconclusive, SW480 rerep 0.52µM* and 12-LOX inh 3%.
For COc1ccc(C(=O)N2CCC3(CC2)NC(=O)N(c2ccccc2Cl)N3)cc1F the results were 12-LOX inh 1.3µM*.
Screening Cc1ccc(S(=O)(=O)CC(CN2CCOCC2)N2CCOCC2)cc1 (stereo unspecified) returned MCF10A rerep 1%, PINK1 modulator 0%, KB-V1 MDR tox inactive, KB-3-1 cytotox inactive, SW480 rerep -11% and 12-LOX inh 1%.
O=[N+]([O-])c1ccc(N/N=C/c2c[nH]c3ccccc23)cc1 was read as MCF10A rerep inconclusive, PINK1 modulator -1%, KB-V1 MDR tox inconclusive, KB-3-1 cytotox inconclusive, SW480 rerep inconclusive and 12-LOX inh inconclusive.
`COc1ccc(O)c(C(=O)/C=C/c2cc3ccccc3o2)c1` gave MCF10A rerep 2.6µM*, PINK1 modulator 9%, KB-V1 MDR tox inactive, KB-3-1 cytotox inactive, SW480 rerep inconclusive and 12-LOX inh 0%.
`CCN(CC)CCCNc1nc2ccccc2c2[nH]c3ccc(OC)cc3c12` gave MCF10A rerep 13%, PINK1 modulator -7%, KB-V1 MDR tox 16µM*, KB-3-1 cytotox inconclusive, SW480 rerep inconclusive and 12-LOX inh 45µM*.
CN(CC(=O)Nc1cccc(F)c1)C(=O)c1cccc2ccccc12 was read as MCF10A rerep 12%, PINK1 modulator 2%, KB-V1 MDR tox 18µM*, KB-3-1 cytotox inactive, SW480 rerep -3% and 12-LOX inh inconclusive.
For C=CCOc1ccc(/C=C(\C#N)C(=O)Nc2ccccn2)cc1OC the results were MCF10A rerep -1%, PINK1 modulator 0%, KB-V1 MDR tox inactive, KB-3-1 cytotox inactive, SW480 rerep -7% and 12-LOX inh 10µM*.
For COc1ccc(/C=C/C(=O)c2cc(C(=O)/C=C/c3ccc(OC)cc3)c(O)cc2O)cc1 the results were PINK1 modulator 1%.
COc1ccc(S(=O)(=O)N2CCN(CC(=O)Nc3ccc(C)c(F)c3)CC2)cc1 was read as MCF10A rerep -2%, PINK1 modulator -2%, KB-V1 MDR tox 6.5µM*, KB-3-1 cytotox inactive, SW480 rerep -4% and 12-LOX inh 0%.
`CCN(CC)CCn1c2ccccc2c2cnc(N=CN(C)C)c(C#N)c21` gave MCF10A rerep 21µM*, PINK1 modulator -2%, KB-V1 MDR tox inconclusive, KB-3-1 cytotox inconclusive, SW480 rerep 5% and 12-LOX inh inactive.
COc1ccc(Cc2nc3c4c(C)c(C)n(CC(C)C)c4ncn3n2)cc1OC was read as 12-LOX inh -16%.
`COc1cccc(/C=C(\C#N)c2ccccc2)c1OC(C)C` gave 12-LOX inh 10%.
For Cc1ccc(-c2c[n+]3c(n2-c2ccccc2)CCC3)cc1 the results were MCF10A rerep 8.2µM*, PINK1 modulator 2%, KB-V1 MDR tox inactive, KB-3-1 cytotox 1.3µM*, SW480 rerep inconclusive and 12-LOX inh 154%.
Screening CC(=O)c1cn(CC(=O)N2CCOCC2)c2ccccc12 returned 12-LOX inh 6%.
`CN(C(=O)COC(=O)c1ccc(C(C)(C)C)cc1)C1CCS(=O)(=O)C1` (stereo unspecified) gave MCF10A rerep -2%, PINK1 modulator 3%, KB-V1 MDR tox inactive, KB-3-1 cytotox inactive, SW480 rerep -5% and 12-LOX inh -14%.
For CC(=O)N1N=C(c2ccccc2)CC1c1ccc(F)cc1 (stereo unspecified) the results were MCF10A rerep -14%, PINK1 modulator 2%, KB-V1 MDR tox inactive, KB-3-1 cytotox inactive, SW480 rerep -3% and 12-LOX inh -20%.
For Cc1nnn(-c2nonc2N)c1C(=O)N/N=C/c1cccc2ccccc12 the results were MCF10A rerep 1%, PINK1 modulator 10%, KB-V1 MDR tox inactive, KB-3-1 cytotox inactive, SW480 rerep inconclusive and 12-LOX inh -17%.
For COc1ccccc1N1CCN(CC(=O)c2ccc(F)cc2)CC1 the results were MCF10A rerep 1%, PINK1 modulator 3%, KB-V1 MDR tox inactive, KB-3-1 cytotox inactive, SW480 rerep -1% and 12-LOX inh 1.1µM*.
Screening COCCNc1oc(-c2ccc(OC)cc2)nc1C#N returned PINK1 modulator 5%, KB-V1 MDR tox inactive, KB-3-1 cytotox inactive and 12-LOX inh -23%.
Screening N=c1c2c(ncn1Cc1ccco1)Oc1ccc3ccccc3c1C2c1ccccc1 (stereo unspecified) returned MCF10A rerep 16µM*, PINK1 modulator -2%, KB-V1 MDR tox 7.3µM*, KB-3-1 cytotox inconclusive, SW480 rerep inconclusive and 12-LOX inh inconclusive.
Screening COc1cccc(C(C)(O)c2nc(-c3ccc(S(C)(=O)=O)cc3)cs2)c1 (stereo unspecified) returned PINK1 modulator -1%, KB-V1 MDR tox 16µM*, KB-3-1 cytotox 18µM* and 12-LOX inh -3%.
Screening CC(=O)Nc1ccc(S(=O)(=O)NCCc2ccc(S(N)(=O)=O)cc2)cc1 returned MCF10A rerep 10%, PINK1 modulator 2%, KB-V1 MDR tox inactive, KB-3-1 cytotox inactive, SW480 rerep 0% and 12-LOX inh 8%.
Cc1ccc(C)c(NC(=S)N(Cc2ccc(Cl)cc2)Cc2ccc(C(=O)O)cc2)c1 was read as MCF10A rerep inconclusive, PINK1 modulator -2%, KB-V1 MDR tox inconclusive, KB-3-1 cytotox inactive, SW480 rerep inconclusive and 12-LOX inh 45µM*.
Screening COc1cccc(N2CCN(C(=O)c3cc(C)oc3C)CC2)c1 returned MCF10A rerep inconclusive, PINK1 modulator 6%, KB-V1 MDR tox 15µM*, KB-3-1 cytotox 23µM*, SW480 rerep inconclusive and 12-LOX inh -9%.
For O=C(CCC1CCCC1)NCc1nnc2c(-c3nc(C4CC4)no3)cccn12 the results were 12-LOX inh 41%.
For Cc1ccccc1OCc1nnc(SCC(=O)Nc2ccc3c(c2)OCO3)n1C the results were MCF10A rerep inconclusive, PINK1 modulator 0%[38.3 µM], KB-V1 MDR tox inactive, KB-3-1 cytotox inactive, SW480 rerep -10% and 12-LOX inh 0%.
`Cc1cccc(CNc2cc(-c3cccc(NS(C)(=O)=O)c3)ncn2)c1` gave PINK1 modulator 2% and 12-LOX inh 35µM*.
For C[C@@H]1CC=C[C@@H]2[C@H]1C(=O)N(Cc1ccccc1)[C@H]2c1ccccc1Br the results were MCF10A rerep inconclusive, PINK1 modulator 6%, KB-V1 MDR tox inconclusive, KB-3-1 cytotox inconclusive, SW480 rerep inconclusive and 12-LOX inh -8%.
For COc1ccc(NC2=Nc3cccc4cccc2c34)cc1OC the results were MCF10A rerep 0%, PINK1 modulator -4%, KB-V1 MDR tox inconclusive, KB-3-1 cytotox inactive, SW480 rerep -2% and 12-LOX inh inconclusive.
For CCOC(=O)Cn1nc(C)cc1NC(=O)c1cc(OC)c(OC)c(OC)c1 the results were MCF10A rerep 23µM*, PINK1 modulator 3%, KB-V1 MDR tox inactive, KB-3-1 cytotox inactive, SW480 rerep -2% and 12-LOX inh 2%.
